The record followed here is PubChem BioAssay AID2314 (National Center for Advancing Translational Sciences (NCATS), 2010).

The whole screen tested about 300,000 compounds, of which about 37,000 (12%) were called active. Shown is part of a subset that was picked to be rich in actives. A number with no mark means an inactive call. Cut-off read from the data, not from the text of the source: active = max response mostly above about 13% (no sharp cut-off); inactive = mostly below about 14%.

The test in a line: Cycloheximide Counterscreen for Small Molecule Inhibitors of Shiga Toxin. Note: read at 38.3 µM for the half of the compounds with a filed dose; 0% is about no effect. The following applies: cell reporter, cycloheximide protein synthesis inhibition counterscreen; active compounds read high.
Regarding `Cc1cc(C)nc(NNC2=CC(=O)CC(C)(C)C2)n1`, the max response was 2.37%.

For the molecule `COc1ccc(CCNS(=O)(=O)c2cc3c(cc2C)NC(=O)CO3)cc1OC`, the max response was -0.971%.

As to `COc1cc(OC)c(C(=O)OC(C)C(=O)Nc2cc(C(F)(F)F)ccc2Cl)cc1OC` (configuration not stated), the max response was 4.97%.

As for `COc1ccc(C(=O)NCCn2nc(C)cc2C)cc1OC1CCN(C(C)=O)CC1`, the max response was 1.36%.

In the case of `Cc1cc(Nc2ccc(C(=O)N3CCCCC3)cc2)c2cccc(C)c2n1`, the max response was -1.19%.

For the molecule `COc1ccccc1-n1cnc2cc(C(=O)NCC3CCCO3)ccc21` (configuration not stated), the max response was -2.15%.

For the molecule `Fc1ccc(COc2ccc(-c3nnco3)cc2)cc1`, the max response is 52.6% (active).

Turning to `COc1cc(/C=C2/C(=O)ON=C2C)ccc1OCc1cccc(F)c1`, the max response was 27.9%.

As to `CCCc1ccc(OCCNC(=O)c2ccccc2Br)cc1`, the max response is 16.2% (active).

On to `COc1cccc(C(=O)NNC(=O)c2cccc(F)c2)c1`, for which the max response is 26.6% (active).

As to `O=C(Nc1ncc2c(n1)CC(c1ccco1)CC2=O)c1ccc(Cl)cc1` (configuration not stated), the max response was -2.44%.

With `CCN(c1ccccc1)S(=O)(=O)c1ccc(NC(=O)C(C)(C)C)cc1`, the max response was -3.17%.

`COc1cc(-c2noc(C3CCCN(S(=O)(=O)c4cccc(Cl)c4)C3)n2)cc(OC)c1OC` (configuration not stated): the max response is -4.41%.

On to `Cc1cc(=O)n2nc(N3CCCC(C(=O)NCc4ccc(Cl)cc4)C3)sc2n1` (configuration not stated), for which the max response was -2.2%.

Consider `CCn1c(CNC(=O)c2cc(OC)c(OC)c(OC)c2)cc2cc(C)ccc21`, for which the max response was -0.507%.

`O=C(NC1Cc2ccccc2C1)c1cc(COc2cccc(C(F)(F)F)c2)on1`: the max response is -3.57%.

For the molecule `COc1ccc(C(=O)Nc2ccc(C(=O)NCC3CCCO3)cc2)c(OC)c1OC` (configuration not stated), the max response is -0.955%.

Take `O=C(O)C1CC=CCC1C(=O)NCCc1ccccc1` (configuration not stated): the max response was -2.55%.

Consider `O=C1c2ccccc2-c2ncnc3c(N4CCOCC4)cc(N4CCOCC4)c1c23`, for which the max response is -4.86%.

For the molecule `COc1ccc(CC(=O)Nc2nc(-c3ccc(F)c(F)c3)cs2)cc1OC`, the max response is -6.69%.

On to `S=C(Nc1ccc2c(c1)OCO2)N1CCCC1`, for which the max response is 25.6% (active).

`COc1ccc(/C=N/Nc2nc(-c3ccc(C)cc3)c(C#N)c(=O)[nH]2)cc1`: the max response is -2.53%.

For the molecule `CC(C)(C)c1ccc(/C=C/C(=O)NC2CCS(=O)(=O)C2)cc1` (configuration not stated), the max response was 5.09%.

Consider `CSc1nnc(-c2ccc(C(F)(F)F)cn2)o1`, for which the max response was 15.3% (active).

As for `CCN(CC)S(=O)(=O)c1ccc(N2CCOCC2)c(NC(=O)C2CSC3(C)CCC(=O)N23)c1` (configuration not stated), the max response was 10.5%.

Consider `O=C1NN(c2ccccc2)C(=O)/C1=C/c1ccc(-c2cccc(C(=O)O)c2)o1`, for which the max response was 21%.

For `O=[N+]([O-])c1ccc(N=Cc2c(O)ccc3ccccc23)cc1`, the max response is -1.91%.
